Laboratory results as given in PubChem BioAssay (NCI).
The panel holds about 79,000 compounds, 15% with a hit somewhere; the sample as a whole holds those more often. Activity calls are given as the source filed them. Rule as the data show it: active = growth inhibition above about 70%; inactive = the rest. Where a SMILES comes first, the peptide text is derived from it. Bridges are numbered along the chain shown (N, C = ends). Roman numbers before positions name the chains, in order.

Assay: NCI Yeast Anticancer Drug Screen. Data for the mlh1 rad18 strain (AID 175)
Details: S. cerevisiae mlh1 rad18 strain growth inhibition; at 50.0 µM; hits give high values
Protocol: Growth inhibition of yeast strains with defined genetic alterations is measured as a screen for potential anti-cancer activity. Selected strains with alterations in DNA damage repair or cell cycle control were exposed to compounds and growth inhibition was measured relative to vehicle treated controls. The strain used in this assay is mlh1 rad18

SMILES	growth inhibition
Cc1cc(NS(=O)(=O)c2ccc(NC(=O)c3ccc(Cl)c4c(Nc5ccc(S(N)(=O)=O)cc5)c5ccccc5nc34)cc2)no1	68.1% (inactive)
Cc1nn(C(=O)c2ccccc2O)c2c1C(c1ccc(O)cc1)SC(N)=N2 (stereo not given)	6.65% (inactive)
Cc1ccc(S(=O)(=O)C(c2ccccc2)C(Br)C(=O)c2ccccc2)cc1 (stereo not given)	-8.4% (inactive)
COc1ccc(/C=C/c2cc(O)cc(OC3OC(CO)C(O)C(O)C3O)c2)cc1O (stereo not given)	10.8% (inactive)
Fc1ccccc1N=Cc1ccc(C=Nc2ccccc2F)cc1	26.4% (inactive)
CC(=O)OCC(COC(C)=O)C(C)=O	-22.6% (inactive)
C/C=C/C(=O)OC1CCCC1	23.9% (inactive)
O=C(O)c1nn(-c2ccccc2)c2c1CSc1ccccc1-2	13.2% (inactive)
CCN(CC)CCOC(=O)c1c(C)cc(C)cc1C	-7.9% (inactive)
COc1ccc(OC)c2c(Nc3ccc(S(=O)(=O)O)c4cc(S(=O)(=O)O)cc(S(=O)(=O)O)c34)cc(C)nc12	10.9% (inactive)
CC12CCC3[C@@H](CC3(C)C)C(O)(CCC1=O)C2 (stereo not given in full)	-57.1% (inactive)
Cc1cc2ccccc2c2cc3ccccc3cc12	7.75% (inactive)
COc1ccc(S(=O)(=O)c2ccc(F)cc2)cc1	-21.4% (inactive)
CCCCCCC(=O)/C=C/c1cccc(OCc2ccccc2)c1	13.7% (inactive)
COC(OC)C1OC(C)(C)OC1C(OS(=O)(=O)c1ccc(C)cc1)C1COC(C)(C)O1 (stereo not given)	12.7% (inactive)
CCCC[N+](C)(C)CC[N+](C)(C)CCCC	-16.2% (inactive)
O=C(O)COc1ccccc1F	-3.85% (inactive)
Cc1[nH]nc2c1NC(=O)OC2	2.45% (inactive)
COc1ccc2oc3c(ccc[n+]3C)c(=O)c2c1	-16.9% (inactive)
CN(C)/N=C\c1ccc(C(=O)O)cc1	22.9% (inactive)

SMILES	growth inhibition
CCOC(=O)C(C=Nc1ccc(S(N)(=O)=O)cc1)C(=O)OCC	-24.9% (inactive)
CC1=C(CN(CC(=O)O)CC(=O)O)C(=O)C(C(C)C)=C/C1=C(\c1ccccc1S(=O)(=O)O)c1cc(C(C)C)c(O)c(CN(CC(=O)O)CC(=O)O)c1C	-8.7% (inactive)
NC(N)=NC(N)=Nc1ccc(C(=O)O)cc1	-4% (inactive)
C=CCNC(=S)NN(C)C	-16.4% (inactive)
CCN1C(=O)C(=O)C(CC)(CC)C1=O	-13.6% (inactive)
CC(C)c1cccc(C(C)C)c1NC1=CC(=O)C(=O)c2ccccc21	-7.85% (inactive)
Cc1ccc(S(=O)(=O)OCC(C)C(c2ccccc2)c2ccccc2)cc1 (stereo not given)	0.2% (inactive)
O=[N+]([O-])c1ccc(OP2(Oc3ccc([N+](=O)[O-])cc3)=NP(Oc3ccc([N+](=O)[O-])cc3)(Oc3ccc([N+](=O)[O-])cc3)=NP(Oc3ccc([N+](=O)[O-])cc3)(Oc3ccc([N+](=O)[O-])cc3)=NP(Oc3ccc([N+](=O)[O-])cc3)(Oc3ccc([N+](=O)[O-])cc3)=N2)cc1	-17.2% (inactive)
CN1C(=S)CSc2ccccc21	1.85% (inactive)
c1ccc2[nH]cnc2c1	-46.8% (inactive)
O=C(O)c1cc(=O)[nH]c(=O)[nH]1	-21.2% (inactive)
CCCC(=O)OCCc1ccccc1	-26% (inactive)
CC(C)CC(NC(=O)C(N)CSSCC(N)C(=O)NC(CC(C)C)C(=O)O)C(=O)O (stereo not drawn) (I: H-Cys-Leu-OH / II: H-Cys-Leu-OH; disulfide I:1-II:1; configuration not given here)	-6.9% (inactive)
COc1ccc(Cl)cc1C(O)CN1CCCCC1 (stereo not given)	-6.3% (inactive)
CCCCCCCc1cc(=O)[nH]c(=S)[nH]1	-5.4% (inactive)
CN=C1c2ccccc2C(=O)c2c1c(O)n(-c1ccccc1)c2O	36.8% (inactive)
Cc1ccc([N+](=O)[O-])cc1NC(=O)Oc1cc(=O)oc2ccccc12	-0.75% (inactive)
CCOC(=O)c1ccc(NCc2cccc([N+](=O)[O-])c2)cc1	31.6% (inactive)
CCC(C)C(N)C(=O)NC(C(=O)O)C(C)C (stereo not drawn) (H-Ile-Val-OH; configuration not given here)	-0.4% (inactive)
CCN(CC)CCO/N=C1\CC(c2ccc(OC)c(OC)c2)Oc2ccccc21 (stereo not given)	9.8% (inactive)
